IL-1B inflam inh – blocks inflammasome-driven IL-1 beta release. THP-1 LPS/ATP IL-1B secretion, AlphaLISA, 16 h; hits give low values. activity change, % at 57.5 µM. hit rate 4.7% among 360,000. AID 743279; in the data active = activity change below about -50%; inconclusive = mostly about -30% to -49%
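Secreted IL-1B measured by AlphaLISA bead assay after 16 h compound exposure of THP-1 cells; compounds (final up to 57.5 uM) added 1 h before LPS (250 ng/mL) and ATP (1.25 mM) stimulation; lower signal means less secretion.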
DT40 TDP1 CPT – DT40-hTDP1 cell growth loss with CPT; chicken DT40 Tdp1-/-;hTDP1 cells + 20 nM CPT, ATP luminescence, 48 h; Potency, µM (highest dose often 46.2 µM), inactives show at the highest dose activity change, negative = growth inhibition, usual class: inhibitors; hit rate 12% among 420,000; AID 686979; also: potency is read from the fitted curve at half-maximal effect; nearly all actives have a fitted effect of over 55% in size
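Chicken DT40 Tdp1-/- cells stably complemented with human TDP1 were seeded at 400 cells/well in medium containing 20 nM camptothecin, exposed to pin-transferred compounds, and grown at 37 °C for at least 48 hr. Viability was read as ATP luminescence.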
ELG1 repair inh – inhibitors of ELG1-dependent DNA repair in HEK293T cells; Potency, µM (doses to about 46.1 µM), without a hit: top-dose activity change, negative = inhibition, hits mostly inhibitors; HEK293T ELG1-luciferase reporter, luminescence, 16 h; DNA damage induced by 5-fluorouridine; hit rate 2.3% among 330,000; AID 504467; also: potency is read from the fitted curve at half-maximal effect; nearly all actives have a fitted effect of over 55% in size
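Step one: seed 2,000 cells per well. Step two: pin-transfer compound or DMSO alongside 5-fluorouridine. Step three: incubate 16 hr, 37 °C, 5% CO2. Step four: add ONE-Glo, wait 30 min, read luminescence.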
HT1080NT lethal – kills 2HG-producing HT-1080-NT fibrosarcoma cells; Potency, µM (highest dose often 46.1 µM), for the others: at the top dose activity, negative = less viability, hits mostly cytotoxic; HT-1080-NT fibrosarcoma viability, CellTiter-Glo ATP luminescence, 48 h; hit rate 1.6% among 360,000;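 also: NT is the 2HG producing partner of a matched IDH1 knockdown line; potency is read from the fitted curve at half-maximal effect; 0% = DMSO-treated cells and -100% = media-only wells without cells; nearly all actives have a fitted effect of over 55% in size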
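750 cells/well, RPMI + 5% FBS; 2 h settle, compound pin-transfer, 48 h at 37 degrees C. CellTiter-Glo 10 min RT, luminescence. Normalized to DMSO and media-only wells.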
HT1080 IDH1KD tx – kills HT-1080 cells with IDH1 knockdown | Potency, µM (titrated, usually from 46.1 µM), inactives show top-dose activity, negative = toxicity, most hits filed as cytotoxic | AID 686971 | hit rate 2% among 360,000 | HT-1080 IDH1 knockdown viability, ATP luminescence, 48 h;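 also: potency is read from the fitted curve at half-maximal effect; 0% = DMSO wells and -100% = cell-free medium wells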
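Assay cells: HT-1080 with IDH1 knockdown, 750 per well, RPMI/5% FBS. Exposure: 48 h at 37 °C following 2 h pre-incubation. Read: CellTiter-Glo luminescence; fitted concentration-response, curve class assigned.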
DT40 TDP1 no CPT – qHTS for Inhibitors of human tyrosyl-DNA phosphodiesterase 1 (TDP1): qHTS in cells in absence of CPT; AID 686978, 2013; DT40 Tdp1-/- hTDP1 cells, no CPT, ATP luminescence, 48 h; hit rate 15% among 420,000; Potency, µM (doses to about 46.2 µM), for inactives: at the highest dose activity change, negative = growth inhibition, actives largely listed as inhibitors; also: potency is read from the fitted curve at half-maximal effect; nearly all actives have a fitted effect of over 55% in size
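Readout: luminescence from CellTiter-Glo after 30 min in the dark at RT. Cells: DT40 Tdp1-/- with stable hTDP1, 400/well. Exposure: compounds alone, ≥48 hr, 37 °C.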
* hit, by the source's call; ? = inconclusive; · = no result given; [ ] = dose if it differs, or a comment. A selection: hits, their analogues and other compounds. The true share with any hit is near 19%. Unless noted, calls follow the shape of the dose curve; as a rule, active = well fitted curve in the direction sought with a large enough effect; inconclusive = small, poorly fitted or top-dose-only effect, or another doubt; inactive = no such curve, though single readings can be large; an effect the other way counts as inactive or inconclusive. Unless noted, % is scaled to controls: 0 for no effect and ±100 for the full control effect.

SMILES	IL-1B inflam inh	DT40 TDP1 CPT	ELG1 repair inh	HT1080NT lethal	HT1080 IDH1KD tx	DT40 TDP1 no CPT
CC(C)(C)c1ccc(O)cc1	·	3.8%	·	·	·	1.4%
Cc1ccc(C(=O)N2CCc3cc(CNC(=O)c4ccnn4C)ccc32)cc1	·	5.8µM*	·	·	·	9.2µM*
COc1ccc(CCNC(=O)CCc2c(C)nc3c(-c4ccc(F)cc4)c(C)nn3c2C)cc1OC	·	8.2µM*	·	·	·	11.6µM*
C/C(=N\Nc1ccccc1)c1c(O)n(Cc2ccccc2)c(=O)[nH]c1=O	-3.7	14.6µM*	-26.6%	?	?	?
COCOC1CCC2C3CCC4=CC(=O)CCC4=C3C=CC12C (configuration not stated)	9.3	?	·	10.6%	21.7%	?
C[C@@H]1C[C@H](Nc2ccccc2)c2ccccc2N1C(=O)c1cccnc1	-3.2	7.31µM*	?	-11.7%	-20.5%	4.61µM*
C[C@H]1COC2=C1C(=O)C(=O)c1c2ccc2c1CCCC2(C)C	-20.7	5.17µM*	?	?	-27.5%	5.17µM*
COc1ccccc1[As](=O)(O)CC(O)COc1ccc(Cl)cc1Cl (configuration not stated)	·	·	-1.6%	·	·	·
CC1COC2=C1C(=O)C(=O)c1c2ccc2c1CCCC2(C)C (configuration not stated)	·	?	·	·	·	13µM*
O=c1[nH]c2ccccc2n1C1CCN(C(c2nnnn2C2CCCC2)C2CC2)CC1 (configuration not stated)	-2.6	?	·	13.1%	11.8%	?
CCC(=O)N1N=C(c2c(O)n(C)c(=O)n(C)c2=O)CC1c1ccccc1 (configuration not stated)	250.0	3.66µM*	?	?	6.51µM*	4.11µM*
CNC(=O)COC(=O)c1ccc(-c2nc3ccccc3s2)s1	8.4	-26.4%	?	-5.2%	-0.4%	?
CSCCC(c1nnnn1C1CCCC1)N1CCC(n2c(=O)[nH]c3ccccc32)CC1 (configuration not stated)	-9.5	?	·	2.8%	1.3%	23.1µM*
CCNC(=O)[C@H]1O[C@@H](n2cnc3c(N)ncnc32)[C@H](O)[C@@H]1O	18.9	-6.6%	·	7.1%	5.8%	-0.7%
Cc1cc(N2CCN(S(=O)(=O)c3ccc(Cl)cc3)CC2)c2ccccc2n1	-64.3*	23.1µM*	23.1µM*	?	?	20.6µM*
CSCCC(c1nnnn1C1CCCCC1)N1CCC(n2c(=O)[nH]c3ccccc32)CC1 (configuration not stated)	-23.0	18.4µM*	·	?	?	9.2µM*
C[C@@H]1CNC(=O)c2c(C(=O)Nc3cccc(Cl)c3)ncn21	?	20.6µM*	·	-19.5%	-20.3%	20.6µM*
CCOC(=O)N1CCN(C(=O)Cn2ncc3c4ccccc4n(Cc4ccc(F)cc4)c3c2=O)CC1	·	1.64µM*	·	·	·	1.84µM*
CC(C)CNC(=O)/C=C/C=C/CCCCCC/C=C/c1ccc2c(c1)OCO2	11.1	-6.6%	4.8%	0.2%	5.8%	-16.5%
Cc1ccc(C=C2C(Cl)=C(Cl)C(Cl)=C2Cl)cc1	-5.6	3.26µM*	?	-20.1%	0.0%	5.17µM*
CNC(=O)O/N=C/C(C)(C)S(C)=O (configuration not stated)	·	7.5%	·	·	·	10.2%
O=C(NC1CC2CCCC(C1)N2)c1ccccc1 (configuration not stated)	4.3	7.5%	1.2%	12.6%	14.1%	4.7%
C[C@]12CC[C@H]3C(CCC4(O)CC(O)CC[C@]34C=O)C1=CC[C@H]2c1ccc(=O)oc1 (some centres not stated)	?	-2.6%	?	13µM*	5.8µM*	-29.6%
CCC1(c2ccccc2)C(=O)NC(=S)NC1=O	11.6	6.6%	·	9.3%	7.1%	-13.2%
O=C(O)[C@@H](O)[C@H](O)[C@H](O)[C@@H](O)C(=O)O (tested in a mixture with another compound)	·	?	·	·	·	7.7%
SMILES	IL-1B inflam inh	DT40 TDP1 CPT	ELG1 repair inh	HT1080NT lethal	HT1080 IDH1KD tx	DT40 TDP1 no CPT
CC1(C)C(=O)C=C[C@@]2(C)C1=C(O)C(=O)[C@@]1(C)C2CC[C@@]2(C)C(c3ccoc3)C[C@H]3O[C@@]321 (some centres not stated)	·	11.6µM*	·	·	·	11.6µM*
CCOc1ccc(Cl)cc1CNCCc1ccc(F)cc1	-57.3*	20.6µM*	20.3%	?	-24.7%	16.4µM*
COc1ccc2o/c(=N\O)c(C(=O)Nc3ccc(C)cc3)cc2c1	?	23.1µM*	2.5%	3.4%	9.7%	?
OCC1OC(O)CC(O)C1O (configuration not stated)	8.3	3.1%	·	15.9%	14.4%	-4.0%
O=C(c1ccccc1)c1ccc2nc(N3CCN(c4ccc(F)cc4)CC3)c3nncn3c2c1	·	7.31µM*	·	·	·	8.2µM*
N#CC1=C(N)C(C#N)(C#N)C(c2ccncc2)C2CN(C(=O)OCc3ccccc3)CC=C12 (configuration not stated)	?	20.6µM*	-25.2%	?	20.6µM*	16.4µM*
C[C@H]1CNC(=O)c2c(C(=O)Nc3ccc(CNC(=O)OC(C)(C)C)cc3)ncn21	-12.9	14.6µM*	·	-19.5%	-8.9%	9.2µM*
Cc1ccc(Cn2nc(C(=O)Nc3ccc(Br)cc3)cc2C)cc1	33.8	?	?	-6.4%	?	11.6µM*
CCC(CO)NC(=O)C1C=C2c3cccc4[nH]cc(c34)CC2N(C)C1 (configuration not stated)	-8.4	-7.2%	0.5%	11.6%	-6.6%	-14.5%
COc1ccc(C2CC(=O)Nc3cc4c(cc32)OCO4)c(OC)c1 (configuration not stated)	·	?	·	·	·	14.6µM*
Cc1cccc(-n2c(=S)[nH]c3ccccc3c2=O)n1	-4.9	6.4%	-16.4%	16.9%	11.7%	-4.8%
CN(C)CCNC(=O)c1cccn(Cc2cccc(C(F)(F)F)c2)c1=O	-10.7	23.1µM*	-3.6%	8.0%	0.0%	?
Cc1nc2c(C(=O)N3CCC4(CC3)OCCO4)cnn2c(C)c1Cc1cccc(Cl)c1	-1.9	?	0.3%	-7.4%	-7.3%	?
O=S(=O)(c1ccc(Cl)cc1)N1Cc2ccccc2-n2nncc2C1	45.6	?	·	-11.0%	-6.3%	?

Source: PubChem (National Center for Advancing Translational Sciences (NCATS))
